Activity calls are given as the source filed them. The calls were made as follows: active = hit-call score of the fitted dose curve at least 0.9, where 1 is the maximum; inactive = score below 0.9.
Read-out: Phosphatase and tensin (PTEN), PTEN (gene 5728)
Test: LTEA_HepaRG_PTEN: Life Technologies and Expression Analysis (LTEA) Assay for Phosphatase and tensin (PTEN) using HepaRG (AID 2283523)
Details: mRNA level, 48 h; actives raise or lower the signal
Method in brief: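 HepaRG, 48 h exposure, 8-pt half-log series from 100 uM top, 0.5% DMSO vehicle, duplicates. Readout: Fluidigm qRT-PCR of PTEN transcript; housekeeping normalization (ACTB, GAPDH, POLR2A). Gain or loss fitted relative to DMSO baseline.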

| Compound | outcome | AC50 |
| --- | --- | --- |
| c1cc2ccc3cccc4ccc(c1)c2c34 | inactive |  |
| CCSC(=O)N(CC)C1CCCCC1 | inactive |  |
| CC(C)(c1ccccc1)c1ccc(O)cc1 | inactive |  |
| CCOP(=S)(OCC)SCSC(C)(C)C | inactive |  |
| Nc1ccc(-c2ccc(N)cc2)cc1 | inactive |  |
| COS(=O)(=O)OC | inactive |  |
| CCCCCCCCCC[N+](C)(C)CCCCCCCCCC |  | 83.2 µM (active) |
| Cc1cccc(C)c1N | inactive |  |
| O=NN(c1ccccc1)c1ccccc1 | inactive |  |
| CCCCCCCCOC(=O)c1ccccc1C(=O)OCCCCCCCC | inactive |  |
| O=C(O)C(F)(F)C(F)(F)C(F)(F)C(F)(F)C(F)(F)F | inactive |  |
| NS(=O)(=O)C(F)(F)C(F)(F)C(F)(F)C(F)(F)C(F)(F)C(F)(F)C(F)(F)C(F)(F)F |  | 26.2 µM (active) |
| O=S(=O)(O)C(F)(F)C(F)(F)C(F)(F)C(F)(F)F | inactive |  |
| CC1=C2C[C@H]3[C@@H](CC=C4C[C@@H](O)CC[C@@]43C)[C@@H]2CC[C@]12O[C@@H]1C[C@H](C)CN[C@H]1[C@H]2C | inactive |  |
| CCC(C)(c1ccc(O)cc1)c1ccc(O)cc1 | inactive |  |
| Cc1ccccc1O | inactive |  |
| C=CC(N)=O | inactive |  |
| Cc1ccc(O)c(C)c1 | inactive |  |
| CN(C)CCO | inactive |  |
| O=C(N[C@H]1CN2CCC1CC2)c1cc2ccoc2cn1 | inactive |  |
| O=S(=O)(O)C(F)(F)C(F)(F)C(F)(F)C(F)(F)C(F)(F)C(F)(F)F |  | 10.3 µM (active) |
| C1CC2OC2CC1C1CO1 (configuration not stated) | inactive |  |
| Cc1ccccc1CO[C@@H]1C[C@@]2(C(C)C)CC[C@]1(C)O2 | inactive |  |
| CCC(C)c1cc([N+](=O)[O-])cc([N+](=O)[O-])c1O (configuration not stated) |  | 5.41 µM (active) |

Read-out: solute carrier (SLC22A1), SLC22A1 (gene 6580)
Test: LTEA_HepaRG_SLC22A1: Life Technologies and Expression Analysis (LTEA) Assay for solute carrier (SLC22A1) using HepaRG (AID 2283524);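 as to AC50: differentiated human HepaRG liver cells in serum-free induction medium; TaqMan qRT-PCR normalized to ACTB GAPDH and POLR2A housekeeping genes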
Details: mRNA level, 48 h; actives raise or lower the signal
Method in brief: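 qRT-PCR readout (TaqMan, Fluidigm arrays) of SLC22A1 transcript, normalized to three housekeeping genes; bidirectional curve fit relative to 0.5% DMSO vehicle. Differentiated human HepaRG cells, 48 h chemical exposure, top concentration 100 uM, half-log steps, eight points.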

| Compound | outcome | AC50 |
| --- | --- | --- |
| CCSC(=O)N(CC)C1CCCCC1 | inactive |  |
| CC(C)(c1ccccc1)c1ccc(O)cc1 |  | 50 µM (active) |
| CCOC(=O)C(O)(c1ccc(Cl)cc1)c1ccc(Cl)cc1 | inactive |  |
| O=C(O)C(F)(F)C(F)(F)C(F)(F)C(F)(F)C(F)(F)C(F)(F)C(F)(F)C(F)(F)C(F)(F)F |  | 41.2 µM (active) |
| CCCCCCCCCc1ccc(O)cc1 | inactive |  |
| O=NN(c1ccccc1)c1ccccc1 | inactive |  |
| CCCCCCCCOC(=O)c1ccccc1C(=O)OCCCCCCCC | inactive |  |
| O=C(O)C(F)(F)C(F)(F)C(F)(F)C(F)(F)C(F)(F)F | inactive |  |
| O=S(=O)(O)C(F)(F)C(F)(F)C(F)(F)C(F)(F)F | inactive |  |
| CC1=C2C[C@H]3[C@@H](CC=C4C[C@@H](O)CC[C@@]43C)[C@@H]2CC[C@]12O[C@@H]1C[C@H](C)CN[C@H]1[C@H]2C | inactive |  |
| CN(C)c1nc(=O)n(C2CCCCC2)c(=O)n1C | inactive |  |
| Cc1cccc([N+](=O)[O-])c1 | inactive |  |
| CN(C)CCO | inactive |  |
| Cc1cc(-c2ccc(N)c(C)c2)ccc1N |  | 50 µM (active) |
| c1ccc(-c2ccccc2)cc1 | inactive |  |
| C1CC2OC2CC1C1CO1 (configuration not stated) | inactive |  |

Read-out: Pyruvate Dehydrogenase Kinase 4 (PDK4), PDK4 (gene 5166)
Test: LTEA_HepaRG_PDK4: Life Technologies and Expression Analysis (LTEA) Assay for Pyruvate Dehydrogenase Kinase 4 (PDK4) using HepaRG (AID 2283525)
Details: mRNA level, 48 h; actives raise or lower the signal
Method in brief: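 HepaRG (human liver line), 48 h chemical exposure, 8-pt half-log CRC top 100 uM, 0.5% DMSO vehicle, duplicates. Readout: TaqMan qRT-PCR of PDK4 mRNA, housekeeping-normalized; gain/loss fit relative to DMSO baseline.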

| Compound | outcome | AC50 |
| --- | --- | --- |
| c1cc2ccc3cccc4ccc(c1)c2c34 | inactive |  |
| CCSC(=O)N(CC)C1CCCCC1 | inactive |  |
| CC(C)(c1ccccc1)c1ccc(O)cc1 | inactive |  |
| CCOP(=S)(OCC)SCSC(C)(C)C |  | 18 µM (active) |
| CCOC(=O)C(O)(c1ccc(Cl)cc1)c1ccc(Cl)cc1 |  | 36.2 µM (active) |
| Nc1ccc(-c2ccc(N)cc2)cc1 | inactive |  |
| COS(=O)(=O)OC | inactive |  |
| CCCCCCCCCC[N+](C)(C)CCCCCCCCCC |  | 82.5 µM (active) |
| O=C(O)C(F)(F)C(F)(F)C(F)(F)C(F)(F)C(F)(F)C(F)(F)C(F)(F)C(F)(F)C(F)(F)F |  | 25.7 µM (active) |
| Cc1cccc(C)c1N | inactive |  |
| CCCCCCCCCc1ccc(O)cc1 |  | 63.2 µM (active) |
| O=NN(c1ccccc1)c1ccccc1 | inactive |  |
| CCCCCCCCOC(=O)c1ccccc1C(=O)OCCCCCCCC | inactive |  |
| Oc1ccc(C(c2ccc(O)cc2)(C(F)(F)F)C(F)(F)F)cc1 | inactive |  |
| O=C(O)C(F)(F)C(F)(F)C(F)(F)C(F)(F)C(F)(F)F |  | 14.9 µM (active) |
| NS(=O)(=O)C(F)(F)C(F)(F)C(F)(F)C(F)(F)C(F)(F)C(F)(F)C(F)(F)C(F)(F)F | inactive |  |

| Compound | outcome | AC50 |
| --- | --- | --- |
| O=S(=O)(O)C(F)(F)C(F)(F)C(F)(F)C(F)(F)F | inactive |  |
| CC1=C2C[C@H]3[C@@H](CC=C4C[C@@H](O)CC[C@@]43C)[C@@H]2CC[C@]12O[C@@H]1C[C@H](C)CN[C@H]1[C@H]2C | inactive |  |
| CCC(C)(c1ccc(O)cc1)c1ccc(O)cc1 | inactive |  |
| CN(C)c1nc(=O)n(C2CCCCC2)c(=O)n1C | inactive |  |
| Cc1ccccc1O | inactive |  |
| C=CC(N)=O | inactive |  |
| Cc1cccc([N+](=O)[O-])c1 | inactive |  |
| Cc1ccc(O)c(C)c1 | inactive |  |
| CN(C)CCO | inactive |  |
| O=C(N[C@H]1CN2CCC1CC2)c1cc2ccoc2cn1 | inactive |  |
| O=S(=O)(O)C(F)(F)C(F)(F)C(F)(F)C(F)(F)C(F)(F)C(F)(F)F |  | 35.2 µM (active) |
| Cc1cc(-c2ccc(N)c(C)c2)ccc1N |  | 9.92 µM (active) |
| c1ccc(-c2ccccc2)cc1 | inactive |  |
| C1CC2OC2CC1C1CO1 (configuration not stated) | inactive |  |
| Cc1ccccc1CO[C@@H]1C[C@@]2(C(C)C)CC[C@]1(C)O2 |  | 50 µM (active) |
| CCC(C)c1cc([N+](=O)[O-])cc([N+](=O)[O-])c1O (configuration not stated) | inactive |  |

Source: PubChem BioAssay (EPA / NIEHS)
